Measured values reported in PubChem BioAssay (Tox21).
Where “and” joins values, the source holds several entries; their conditions need not be identical. Identical values can stand only once. Results filed as inconclusive are left out. Some structures have more than one record in an assay (separate samples or runs), and their calls can disagree. Calls of active or inactive are those of the source. Unless noted, calls come from the whole dose curve; as a rule, active = well fitted curve in the direction sought with a large enough effect in the repeat runs; inconclusive = weak or mixed curves; inactive = no such curve, though single readings can be large; an effect the other way counts as inactive or inconclusive.

Columns and labels:
[1] = target: Acetylcholinesterase (Homo sapiens) (UniProt P22303); assay: Acetylcholinesterase (AChE) small molecule antagonists: enzyme-based qHTS assay with human liver microsomes (AID 1347399; calls by dose curve; note: nearly all actives have a fitted effect of over 60% in size); conditions: Potency: qHTS inhibition; outcome: qHTS inhibition; series mostly up to 115 µM
Chain of Acetylcholinesterase (Homo sapiens) (P22303 whole entry, looked up): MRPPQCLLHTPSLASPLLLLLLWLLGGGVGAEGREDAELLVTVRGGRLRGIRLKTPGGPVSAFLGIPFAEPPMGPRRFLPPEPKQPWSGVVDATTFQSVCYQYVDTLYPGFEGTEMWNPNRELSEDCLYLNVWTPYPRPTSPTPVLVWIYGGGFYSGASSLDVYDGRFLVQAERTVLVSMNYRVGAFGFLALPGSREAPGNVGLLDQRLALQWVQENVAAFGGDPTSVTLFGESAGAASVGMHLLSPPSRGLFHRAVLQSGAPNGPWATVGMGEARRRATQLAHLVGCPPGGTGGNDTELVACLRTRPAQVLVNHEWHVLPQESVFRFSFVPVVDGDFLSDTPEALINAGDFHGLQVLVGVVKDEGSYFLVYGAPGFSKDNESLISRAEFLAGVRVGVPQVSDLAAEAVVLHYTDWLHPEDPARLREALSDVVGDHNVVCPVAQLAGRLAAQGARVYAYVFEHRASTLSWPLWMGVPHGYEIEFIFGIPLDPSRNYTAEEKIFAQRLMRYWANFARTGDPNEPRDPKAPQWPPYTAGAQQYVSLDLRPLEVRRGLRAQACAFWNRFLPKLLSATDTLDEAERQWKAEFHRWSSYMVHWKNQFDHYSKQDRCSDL
How it was run: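 Recombinant human AChE (50 mU/mL in the enzyme mix) and human liver microsomes (0.25 mg/mL final) were preincubated with compound and NADPH (0.25 mg/mL final) for 30 min at 37 C. Acetylthiocholine/DTNB was then added; thiocholine was read colorimetrically after 10 min at room temperature.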

[2] = target: Cytochrome P450 2D6 (Homo sapiens) (UniProt P10635); assay: Cytochrome P450 Family 2 Subfamily D Member 6 (CYP2D6) small molecule antagonists: luciferase reporter qHTS assay (AID 1671196); conditions: P450-Glo CYP2D6 enzyme assay, luciferin luminescence, 1 h; series mostly up to 115 µM; note: nearly all actives have a fitted effect of over 50% in size
Chain of Cytochrome P450 2D6 (Homo sapiens) (P10635 whole entry, looked up): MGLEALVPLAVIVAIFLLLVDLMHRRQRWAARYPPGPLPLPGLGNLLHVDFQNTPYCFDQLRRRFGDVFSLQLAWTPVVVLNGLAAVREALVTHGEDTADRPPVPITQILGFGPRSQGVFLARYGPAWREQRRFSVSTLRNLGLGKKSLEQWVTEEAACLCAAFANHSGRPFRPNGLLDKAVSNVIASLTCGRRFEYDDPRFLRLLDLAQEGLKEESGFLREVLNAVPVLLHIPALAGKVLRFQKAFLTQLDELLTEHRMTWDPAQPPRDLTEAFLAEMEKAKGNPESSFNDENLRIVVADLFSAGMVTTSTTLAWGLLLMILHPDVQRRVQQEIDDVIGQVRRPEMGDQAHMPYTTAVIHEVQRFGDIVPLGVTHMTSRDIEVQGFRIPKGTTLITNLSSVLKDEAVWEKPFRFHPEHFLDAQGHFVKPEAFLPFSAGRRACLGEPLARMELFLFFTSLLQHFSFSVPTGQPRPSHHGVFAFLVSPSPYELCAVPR
How it was run: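 CYP2D6 activity was followed as luminescence from its luciferin product after a 1 h NADPH-driven reaction at room temperature. Enzyme-substrate mix and compound were pre-incubated for 10 min, and the signal was read 20 min after adding detection reagent.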

[3] = target: Cytochrome P450 2C19 (Homo sapiens) (UniProt P33261); assay: Cytochrome P450 Family 2 Subfamily C Member 19 (CYP2C19) small molecule antagonists: luciferase reporter qHTS assay (AID 1671197); conditions: P450-Glo CYP2C19 enzyme, luciferin luminescence, 1 h; series mostly up to 115 µM; note: nearly all actives have a fitted effect of over 65% in size
Chain of Cytochrome P450 2C19 (Homo sapiens) (P33261 whole entry, looked up): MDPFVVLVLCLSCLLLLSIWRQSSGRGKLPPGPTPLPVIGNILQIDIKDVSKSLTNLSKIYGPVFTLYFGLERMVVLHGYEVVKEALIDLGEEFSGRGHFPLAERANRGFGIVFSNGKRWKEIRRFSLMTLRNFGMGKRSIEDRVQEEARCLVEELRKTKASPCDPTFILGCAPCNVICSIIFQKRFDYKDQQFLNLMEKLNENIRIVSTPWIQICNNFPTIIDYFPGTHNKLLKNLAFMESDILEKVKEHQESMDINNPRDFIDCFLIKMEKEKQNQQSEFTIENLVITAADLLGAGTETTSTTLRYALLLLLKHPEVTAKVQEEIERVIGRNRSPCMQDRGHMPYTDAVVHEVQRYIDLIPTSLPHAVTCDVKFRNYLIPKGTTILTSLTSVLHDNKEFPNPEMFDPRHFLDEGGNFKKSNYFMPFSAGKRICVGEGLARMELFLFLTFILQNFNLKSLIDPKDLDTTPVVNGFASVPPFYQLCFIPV
How it was run: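 Inhibition of CYP2C19 was scored from loss of luminescence in a P450-Glo proluciferin substrate assay, NADPH-started and run 1 h at 37C, with ketoconazole as positive control.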

[4] = target: Cytochrome P450 2C9 (Homo sapiens) (UniProt P11712); assay: Cytochrome P450 Family 2 Subfamily C Member 9 (CYP2C9) small molecule antagonists: luciferase reporter qHTS assay (AID 1671198); conditions: P450-Glo CYP2C9 enzyme assay, luciferin luminescence; series mostly up to 115 µM; note: nearly all actives have a fitted effect of over 50% in size
Chain of Cytochrome P450 2C9 (Homo sapiens) (P11712 whole entry, looked up): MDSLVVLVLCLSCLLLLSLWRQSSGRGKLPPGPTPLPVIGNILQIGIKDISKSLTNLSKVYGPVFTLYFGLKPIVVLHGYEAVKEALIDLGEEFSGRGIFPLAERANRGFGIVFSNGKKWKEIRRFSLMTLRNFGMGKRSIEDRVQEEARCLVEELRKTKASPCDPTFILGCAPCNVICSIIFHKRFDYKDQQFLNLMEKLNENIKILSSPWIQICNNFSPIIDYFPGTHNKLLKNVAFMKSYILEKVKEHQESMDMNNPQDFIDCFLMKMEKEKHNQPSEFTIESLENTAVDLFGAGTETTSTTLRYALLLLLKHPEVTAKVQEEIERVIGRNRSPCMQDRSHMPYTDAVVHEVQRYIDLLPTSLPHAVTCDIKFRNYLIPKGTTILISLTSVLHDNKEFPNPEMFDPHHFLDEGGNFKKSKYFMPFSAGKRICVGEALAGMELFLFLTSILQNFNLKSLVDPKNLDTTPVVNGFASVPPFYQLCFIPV
How it was run: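 P450-Glo proluciferin substrate with CYP2C9 enzyme; 10 min RT preincubation, then NADPH regeneration 1 h at 37C; luciferin detection reagent 20 min RT, luminescence in relative luminescence units.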

[5] = target: Cytochrome P450 1A2 (Homo sapiens) (UniProt P05177); assay: Cytochrome P450 Family 1 Subfamily A Member 2 (CYP1A2) small molecule antagonists: luciferase reporter qHTS assay (AID 1671199); conditions: P450-Glo CYP1A2 enzyme, luciferin luminescence, 1 h; series mostly up to 115 µM; note: nearly all actives have a fitted effect of over 50% in size
Chain of Cytochrome P450 1A2 (Homo sapiens) (P05177 whole entry, looked up): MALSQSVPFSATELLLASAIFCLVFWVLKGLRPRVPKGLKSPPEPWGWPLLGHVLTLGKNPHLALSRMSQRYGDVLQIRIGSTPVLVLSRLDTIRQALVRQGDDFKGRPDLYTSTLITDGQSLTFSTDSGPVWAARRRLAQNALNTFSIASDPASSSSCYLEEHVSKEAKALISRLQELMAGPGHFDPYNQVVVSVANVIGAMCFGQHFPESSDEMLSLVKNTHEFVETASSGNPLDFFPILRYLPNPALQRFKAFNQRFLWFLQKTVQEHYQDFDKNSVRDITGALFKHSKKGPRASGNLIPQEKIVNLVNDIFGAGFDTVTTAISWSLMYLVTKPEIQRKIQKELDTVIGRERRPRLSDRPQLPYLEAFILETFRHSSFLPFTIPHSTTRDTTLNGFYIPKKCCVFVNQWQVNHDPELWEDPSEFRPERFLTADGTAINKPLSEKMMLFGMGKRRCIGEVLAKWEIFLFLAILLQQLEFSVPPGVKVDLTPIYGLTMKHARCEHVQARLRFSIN
How it was run: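 Luminescence from luciferin formed by CYP1A2 from a proluciferin substrate, read 20 min after detection reagent. Compound was pre-incubated 10 min with enzyme-substrate, and reaction started with NADPH regeneration solution for 1 h at room temperature; furafylline control.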

[6] = target: Voltage-gated inwardly rectifying potassium channel KCNH2 (Homo sapiens) (UniProt Q12809); assay: Human Ether-a-go-go-Related Gene (hERG) channel small molecule antagonists: fluorescence cell-based qHTS assay (AID 1671200); conditions: hERG-U2OS cells, FluxOR thallium flux fluorescence; series mostly up to 76.8 µM; note: nearly all actives have a fitted effect of over 50% in size
Chain of Voltage-gated inwardly rectifying potassium channel KCNH2 (Homo sapiens) (Q12809 whole entry, looked up): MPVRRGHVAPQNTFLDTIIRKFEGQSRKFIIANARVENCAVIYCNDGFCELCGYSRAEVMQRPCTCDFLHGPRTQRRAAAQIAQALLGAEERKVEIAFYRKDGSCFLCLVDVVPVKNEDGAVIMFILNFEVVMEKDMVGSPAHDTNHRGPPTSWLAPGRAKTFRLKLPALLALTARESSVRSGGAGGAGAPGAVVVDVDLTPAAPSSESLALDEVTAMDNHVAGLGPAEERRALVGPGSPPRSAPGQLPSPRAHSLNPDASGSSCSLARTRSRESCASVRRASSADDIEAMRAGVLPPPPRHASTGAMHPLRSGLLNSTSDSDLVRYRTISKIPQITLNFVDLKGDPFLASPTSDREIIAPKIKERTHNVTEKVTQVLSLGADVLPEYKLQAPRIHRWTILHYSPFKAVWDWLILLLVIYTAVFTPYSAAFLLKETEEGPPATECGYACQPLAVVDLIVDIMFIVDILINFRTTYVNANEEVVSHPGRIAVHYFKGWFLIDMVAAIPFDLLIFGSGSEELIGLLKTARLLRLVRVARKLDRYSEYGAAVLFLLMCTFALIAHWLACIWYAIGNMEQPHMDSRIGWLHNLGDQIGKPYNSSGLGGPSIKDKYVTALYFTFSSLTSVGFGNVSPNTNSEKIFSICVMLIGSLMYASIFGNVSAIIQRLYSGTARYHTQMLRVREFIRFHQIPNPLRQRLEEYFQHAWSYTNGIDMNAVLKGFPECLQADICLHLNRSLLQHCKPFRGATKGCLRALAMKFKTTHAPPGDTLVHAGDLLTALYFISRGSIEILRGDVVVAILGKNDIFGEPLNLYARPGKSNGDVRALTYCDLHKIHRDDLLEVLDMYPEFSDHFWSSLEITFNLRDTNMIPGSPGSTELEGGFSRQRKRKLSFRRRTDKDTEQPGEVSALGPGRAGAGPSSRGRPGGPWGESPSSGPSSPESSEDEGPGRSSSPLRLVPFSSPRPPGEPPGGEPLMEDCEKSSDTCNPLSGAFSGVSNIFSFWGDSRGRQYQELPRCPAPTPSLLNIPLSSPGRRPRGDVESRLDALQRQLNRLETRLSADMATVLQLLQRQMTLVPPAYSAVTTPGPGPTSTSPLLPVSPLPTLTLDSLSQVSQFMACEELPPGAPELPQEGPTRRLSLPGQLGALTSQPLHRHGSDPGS
How it was run: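 Kinetic two-minute fluorescence traces, sampled at 1 s, were collected following thallium stimulus of U2OS cells (1000 per well) that had been cultured overnight at 37 C and loaded with FluxOR II.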

[7] = target: Cytochrome P450 3A4 (Homo sapiens) (UniProt P08684); assay: Cytochrome P450 Family 3 Subfamily A Member 4 (CYP3A4) small molecule antagonists: luciferase reporter qHTS assay (AID 1671201); conditions: P450-Glo CYP3A4 enzyme, luciferin luminescence, 1 h; series mostly up to 115 µM; note: nearly all actives have a fitted effect of over 50% in size
Chain of Cytochrome P450 3A4 (Homo sapiens) (P08684 whole entry, looked up): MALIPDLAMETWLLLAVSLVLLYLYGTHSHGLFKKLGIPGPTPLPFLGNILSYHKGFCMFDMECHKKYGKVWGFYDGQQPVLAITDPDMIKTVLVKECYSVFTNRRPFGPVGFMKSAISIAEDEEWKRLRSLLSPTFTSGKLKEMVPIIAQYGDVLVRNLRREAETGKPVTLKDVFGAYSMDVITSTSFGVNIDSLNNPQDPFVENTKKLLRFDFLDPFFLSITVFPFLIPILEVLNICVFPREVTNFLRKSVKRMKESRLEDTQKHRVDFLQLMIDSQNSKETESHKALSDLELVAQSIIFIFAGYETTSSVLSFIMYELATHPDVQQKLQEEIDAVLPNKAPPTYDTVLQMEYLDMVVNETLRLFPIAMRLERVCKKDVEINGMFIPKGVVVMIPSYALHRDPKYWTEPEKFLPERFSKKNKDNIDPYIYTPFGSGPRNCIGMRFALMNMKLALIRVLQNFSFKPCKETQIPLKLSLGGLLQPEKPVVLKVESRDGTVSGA
How it was run: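 Proluciferin-to-luciferin conversion by CYP3A4, NADPH-regenerated, 1 h RT; luminescence read as RLU. Ketoconazole as control.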

Measured: Potency
Potency is the fitted concentration of half-maximal effect.

CC(C)(C)NCC(O)c1ccccc1Cl (configuration not stated)
inactive: [1] | [3] | [4] | [5]
active: [2] 9.77 µM

COC1=CC(=O)O[C@@H](/C=C/c2ccc3c(c2)OCO3)C1
inactive: [1] | [6]
active: [2] 34.1 µM | [3] 8.56 µM | [4] 2.71 µM | [5] 3.41 µM | [7] 4.81 µM

CCOP(=O)(SC(C)CC)N1CCSC1=O (configuration not stated)
active: [3] 79.6 µM | [4] 63.3 µM | [5] 35.6 µM
inactive: [1] | [2] | [6]

CCOP(=S)(OCC)Oc1ccc(S(C)=O)cc1 (configuration not stated)
active: [3] 0.113 µM | [4] 0.252 µM | [5] 3.99 µM
inactive: [1] | [2]

CCCC[N+]1(C)[C@@H]2CC(OC(=O)[C@H](CO)c3ccccc3)C[C@H]1[C@@H]1O[C@@H]12 (some centres not stated)
active: [2] 1.55 µM
not listed: [7]
inactive: all other assays above

COc1ccc(C(=O)c2c(C)n(CCN3CCOCC3)c3ccccc23)cc1
inactive: [1]
active: [2] 15.5 µM | [3] 34.7 µM | [4] 12.3 µM

C1CCNCC1
active: [5] 36.8 µM
not listed: [7]
inactive: all other assays above

CC(C)(C)CC(C)(C)c1ccc(O)cc1
39.9 µM (active) and inactive: [2]
active: [4] 22.4 µM and 15.5 µM | [5] 37.3 µM | [6] 40 µM
inactive: [1] | [3]

O=C(O)c1ccc(=O)[nH]c1
not listed: [7]
inactive: all other assays above

CN(C)c1ccc(N=O)cc1
inactive: [1]
active: [2] 17.9 µM and 25.2 µM | [3] 5.66 µM and 8.94 µM | [4] 35.7 µM and 39.9 µM | [5] 35.7 µM and 39.9 µM

CCC(C)(C)c1ccc(O)c(C(C)(C)CC)c1
active: [2] 35.2 µM and 31.7 µM | [3] 4.97 µM and 1.78 µM | [4] 4.43 µM and 5.64 µM | [5] 19.8 µM and 31.7 µM | [7] 19.8 µM and 25.2 µM
inactive: [1] | [6]

O=C(O)C(F)(F)C(F)(F)C(F)(F)C(F)(F)C(F)(F)C(F)(F)C(F)(F)C(F)(F)F
active: [3] 71 µM | [4] 1.78 µM
not listed: [7]
inactive: all other assays above

OCC1CO1 (configuration not stated)
inactive: all assays above

CC1(C)CC(=O)CC(C)(C)N1[O]
inactive: all assays above

CCCN(CCC)c1c([N+](=O)[O-])cc(C(C)C)cc1[N+](=O)[O-]
active: [3] 8.75 µM and 5.03 µM | [4] 27.7 µM and 31.7 µM | [5] 27.7 µM and 35.6 µM
inactive: [1] | [2] | [6]

C=CCc1ccc(OC(=O)Cc2ccccc2)c(OC)c1
inactive: [1] | [6]
active: [2] 35.6 µM | [3] 22.4 µM | [4] 12.6 µM | [5] 35.6 µM | [7] 11.2 µM

Cc1cccc(C)c1NC1=NCCCS1
active: [2] 11 µM
not listed: [7]
inactive: all other assays above

CCCC(C)(COC(N)=O)COC(=O)NC(C)C (configuration not stated)
active: [3] 20 µM and 8.71 µM
inactive: all other assays above

O=S(=O)(c1ccccc1)c1ccccc1
active: [3] 63.3 µM
not listed: [7]
inactive: all other assays above

CCc1cnc(C2=NC(C)(C(C)C)C(=O)N2)c(C(=O)O)c1 (configuration not stated)
inactive: all assays above

CCCSP(=S)(OCC)Oc1ccc(SC)cc1 (configuration not stated)
active: [2] 25.2 µM | [3] 0.399 µM | [4] 2.52 µM | [5] 2 µM | [7] 3.17 µM
inactive: [1] | [6]

C[C@H]1[C@@H]2Cc3ccc(O)cc3[C@@]1(C)CCN2C
active: [1] 191 µM | [2] 33.9 µM | [3] 53.8 µM
inactive: all other assays above

CC(Cc1ccccc1)NCc1ccccc1Cl (configuration not stated)
active: [2] 0.174 µM | [3] 1.38 µM | [5] 15.5 µM
inactive: [1] | [4] | [6]

C[N+]1(CCF)[C@@H]2CC[C@H]1CC(OC(=O)C(O)(c1ccccc1)c1ccccc1)C2 (some centres not stated)
active: [2] 17.4 µM
inactive: all other assays above

Nc1ccc2c(c1)Cc1ccccc1-2
active: [2] 62.9 µM | [3] 8.88 µM | [4] 15.8 µM | [5] 1.25 µM
inactive: [1] | [6]

COc1cc(C[C@@H](C)N)c(OC)cc1Br
active: [2] 11.6 µM | [5] 36.5 µM
inactive: all other assays above
